Test results: the supplement of paper PMC7156485

tested on: HCC1569; experiment: H1.0 immunofluorescence intensity relative to DMSO (% of DMSO); higher = stronger H1.0 induction, active = 140 or more; details: concentration: 10 µM; 24 h
In short: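 Using 384-well plates with 800 cells per well in RPMI plus 10% FBS, HCC1569 and TDF cells were exposed to compounds at 10 µM, in triplicate, for 24 h at 37 °C. Imaging of six fields per well at ×10 followed H1.0 and DAPI staining. The reported quantity, H1.0 nuclear intensity or cell number, is a median of replicates given as percent of the plate control, and HCC1569 values were smoothed for positional effects.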
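Further: TDF is a line of transformed human dermal fibroblasts of mesenchymal origin.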

H1.0 immunofluorescence intensity, inactive:
O=C(O)C=Cc1cnc[nH]1 [4-Imidazoleacrylic acid] 108
CN1C2CCC1CC(OC(=O)c1c[nH]c3ccccc13)C2.Cl (stereo unspecified) [3-Tropanyl-indole-3-carboxylate hydrochloride] 112
O=c1cc(O)cc(C=Cc2ccc(O)c(O)c2)o1 [Hispidin] 108
C=CC(=O)Nc1cc2c(Nc3ccc(F)c(Cl)c3)ncnc2cc1OCCCN1CCOCC1.Cl.Cl [Canertinib] 125
Cl.O.O.c1ccc2c(c1)CN1CCCC1=N2 [Desoxypeganine] 86.8
CCCCCCCCCCCCCC=CC(O)C(CO)N(C)C (stereo unspecified) [N,N-Dimethylsphingosine] 101
